PubChem BioAssay (Tox21)
Results filed as inconclusive are left out. Entries that show only a call come without a potency. Active and inactive are the calls of the source. Calls come from the whole dose curve; as a rule, active = well fitted curve in the direction sought with a large enough effect in the repeat runs; inconclusive = weak or mixed curves; inactive = no such curve, though single readings can be large; an effect the other way counts as inactive or inconclusive.

Columns and labels:
[1] = A CellTox Green Cytotoxicity Assay to monitor cytotoxicity in HEK293 cells - 24 hour (AID 1224875); note: nearly all actives have a fitted effect of over 45% in size; note: potency is the fitted concentration of half-maximal effect
Method in brief: (§1)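 Seeding of HEK293 cells together with cytotoxicity dye preceded a 5 h incubation at 37 C/5% CO2. Test compounds in DMSO were then added and fluorescence monitored across 40 h.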

[2] = A CellTox Green Cytotoxicity Assay to monitor cytotoxicity in HepG2 cells - 16 hour (AID 1224876); note: nearly all actives have a fitted effect of over 45% in size; note: potency is the fitted concentration of half-maximal effect
Method in brief: (§2)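 Nonlytic assay: viable cells exclude the dye, so fluorescence scales with cell death. HepG2 at 600 cells/well, compounds added after 5 h, signal read across 40 h.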

[3] = qHTS RealTime-Glo MT Cell Viability Assay in HepG2 cells - 32 hour (AID 1224877); note: nearly all actives have a fitted effect of over 55% in size; note: potency is the fitted concentration of half-maximal effect
Method in brief: (§3)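 qHTS, HepG2, 600 cells/well, RealTime-Glo (NanoLuc + prosubstrate) added with cells; 5 h preincubation; DMSO compound addition; 37 C; luminescence at 0/8/16/24/32/40 h.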

[4] = A CellTox Green Cytotoxicity Assay to monitor cytotoxicity in HepG2 cells - 40 hour (AID 1224879); note: nearly all actives have a fitted effect of over 40% in size; note: potency is the fitted concentration of half-maximal effect
Method in brief: as §2

[5] = A CellTox Green Cytotoxicity Assay to monitor cytotoxicity in HepG2 cells - 0 hour (AID 1224882); note: nearly all actives have a fitted effect of over 35% in size
Method in brief: as §2

[6] = A CellTox Green Cytotoxicity Assay to monitor cytotoxicity in HepG2 cells - 32 hour (AID 1224883); note: nearly all actives have a fitted effect of over 50% in size; note: potency is the fitted concentration of half-maximal effect
Method in brief: as §2

[7] = A CellTox Green Cytotoxicity Assay to monitor cytotoxicity in HEK293 cells - 8 hour (AID 1224884); note: nearly all actives have a fitted effect of over 35% in size; note: potency is the fitted concentration of half-maximal effect
Method in brief: as §1

[8] = qHTS RealTime-Glo MT Cell Viability Assay in HepG2 cells - 16 hour (AID 1224885); note: nearly all actives have a fitted effect of over 50% in size; note: potency is the fitted concentration of half-maximal effect
Method in brief: as §3

[9] = A CellTox Green Cytotoxicity Assay to monitor cytotoxicity in HEK293 cells - 16 hour (AID 1224888); note: nearly all actives have a fitted effect of over 35% in size; note: potency is the fitted concentration of half-maximal effect
Method in brief: as §1

[10] = qHTS RealTime-Glo MT Cell Viability Assay in HepG2 cells - 0 hour (AID 1224889); note: nearly all actives have a fitted effect of over 50% in size
Method in brief: as §3

[11] = A CellTox Green Cytotoxicity Assay to monitor cytotoxicity in HepG2 cells - 8 hour (AID 1224890); note: nearly all actives have a fitted effect of over 45% in size; note: potency is the fitted concentration of half-maximal effect
Method in brief: as §2

[12] = qHTS assay to identify small molecule antagonists of the estrogen receptor alpha (ER-alpha) signaling pathway using the BG1 cell line in the presence of 0.1 nM 17-beta-estradiol - cell viability counter screen (AID 1259241); note: nearly all actives have a fitted effect of over 40% in size; note: potency is the fitted concentration of half-maximal effect
Method in brief: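 Estradiol-stimulated (0.1 nM) VM7Luc4E2 cells exposed to compounds 22 hr; viability measured by fluorescence of cleaved CellTiter-Fluor substrate after 30 min.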

[13] = biological target: Androgen receptor (Homo sapiens) (UniProt P10275); assay: qHTS assay to identify small molecule antagonists of the androgen receptor (AR) signaling pathway using the MDA cell line in the presence of 0.5 nM R1881 (AID 1259243); note: nearly all actives have a fitted effect of over 50% in size; note: potency is the fitted concentration of half-maximal effect
Method in brief: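 We exposed MDA-kb2 cells to compounds under 0.5 nM R1881 stimulation for 16 hr at 37C and quantified MMTV-driven luciferase by luminescence.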

[14] = biological target: Estrogen receptor (Homo sapiens) (UniProt P03372); assay: qHTS assay to identify small molecule antagonists of the estrogen receptor alpha (ER-alpha) signaling pathway using the BG1 cell line in the presence of 0.1 nM 17-beta-estradiol (AID 1259244); note: nearly all actives have a fitted effect of over 50% in size; note: potency is the fitted concentration of half-maximal effect
Method in brief: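 VM7Luc4E2; 4xERE-luciferase; 0.1 nM E2 final; 22 h co-incubation, 37C; ONE-Glo luminescence after 30 min at room temperature.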

[15] = A CellTox Green Cytotoxicity Assay to monitor cytotoxicity in HEK293 cells - 32 hour (AID 1224881); note: nearly all actives have a fitted effect of over 40% in size; note: potency is the fitted concentration of half-maximal effect
Method in brief: as §1

[16] = qHTS assay to identify small molecule antagonists of the androgen receptor (AR) signaling pathway using the MDA cell line in the presence of 0.5 nM R1881 - cell viability counter screen (AID 1259242); note: nearly all actives have a fitted effect of over 45% in size; note: potency is the fitted concentration of half-maximal effect
Method in brief: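 R1881 at 0.5 nM final stimulated MDA-kb2 cells during 16 hr compound treatment at 37C. Cytotoxicity read: CellTiter-Fluor fluorescence after 30 min.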

[17] = qHTS RealTime-Glo MT Cell Viability Assay in HEK293 cells - 0 hour (AID 1224880)
Method in brief: (§4)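 Tox21 screen in HEK293 using RealTime-Glo MT chemistry, with cells and reagent co-dispensed. Luminescence proportional to viable cell number was captured at intervals during 40 h compound exposure at 37 C.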

[18] = qHTS RealTime-Glo MT Cell Viability Assay in HEK293 cells - 24 hour (AID 1224886); note: nearly all actives have a fitted effect of over 50% in size; note: potency is the fitted concentration of half-maximal effect
Method in brief: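 Assay medium contained NanoLuc luciferase plus cell-permeant prosubstrate, added with HEK293 cells at 600 cells/well. After 5 h at 37 C/5% CO2 compounds were added; plates stayed at 37 C for 40 h with serial luminescence reads.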

[19] = qHTS RealTime-Glo MT Cell Viability Assay in HEK293 cells - 8 hour (AID 1224887); note: nearly all actives have a fitted effect of over 50% in size; note: potency is the fitted concentration of half-maximal effect
Method in brief: as §4

[20] = A CellTox Green Cytotoxicity Assay to monitor cytotoxicity in HepG2 cells - 24 hour (AID 1224878); note: nearly all actives have a fitted effect of over 45% in size; note: potency is the fitted concentration of half-maximal effect
Method in brief: as §2

Chain of Estrogen receptor (Homo sapiens) (P03372 whole entry, looked up): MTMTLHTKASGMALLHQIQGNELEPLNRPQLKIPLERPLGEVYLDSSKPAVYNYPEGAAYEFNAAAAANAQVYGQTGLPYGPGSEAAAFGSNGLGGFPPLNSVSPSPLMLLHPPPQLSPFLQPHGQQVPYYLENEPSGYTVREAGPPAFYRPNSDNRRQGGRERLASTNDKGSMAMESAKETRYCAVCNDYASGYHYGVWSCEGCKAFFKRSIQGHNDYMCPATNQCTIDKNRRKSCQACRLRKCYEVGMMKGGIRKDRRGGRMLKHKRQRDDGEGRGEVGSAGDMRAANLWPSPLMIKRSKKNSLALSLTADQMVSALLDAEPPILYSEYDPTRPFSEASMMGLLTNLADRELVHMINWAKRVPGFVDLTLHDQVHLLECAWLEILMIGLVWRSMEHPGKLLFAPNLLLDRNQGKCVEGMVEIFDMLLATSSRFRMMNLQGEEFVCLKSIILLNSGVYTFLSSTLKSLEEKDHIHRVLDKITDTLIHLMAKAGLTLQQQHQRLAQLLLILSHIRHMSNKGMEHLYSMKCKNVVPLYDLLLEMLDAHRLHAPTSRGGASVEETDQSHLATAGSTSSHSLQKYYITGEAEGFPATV
Chain of Androgen receptor (Homo sapiens) (P10275 whole entry, looked up): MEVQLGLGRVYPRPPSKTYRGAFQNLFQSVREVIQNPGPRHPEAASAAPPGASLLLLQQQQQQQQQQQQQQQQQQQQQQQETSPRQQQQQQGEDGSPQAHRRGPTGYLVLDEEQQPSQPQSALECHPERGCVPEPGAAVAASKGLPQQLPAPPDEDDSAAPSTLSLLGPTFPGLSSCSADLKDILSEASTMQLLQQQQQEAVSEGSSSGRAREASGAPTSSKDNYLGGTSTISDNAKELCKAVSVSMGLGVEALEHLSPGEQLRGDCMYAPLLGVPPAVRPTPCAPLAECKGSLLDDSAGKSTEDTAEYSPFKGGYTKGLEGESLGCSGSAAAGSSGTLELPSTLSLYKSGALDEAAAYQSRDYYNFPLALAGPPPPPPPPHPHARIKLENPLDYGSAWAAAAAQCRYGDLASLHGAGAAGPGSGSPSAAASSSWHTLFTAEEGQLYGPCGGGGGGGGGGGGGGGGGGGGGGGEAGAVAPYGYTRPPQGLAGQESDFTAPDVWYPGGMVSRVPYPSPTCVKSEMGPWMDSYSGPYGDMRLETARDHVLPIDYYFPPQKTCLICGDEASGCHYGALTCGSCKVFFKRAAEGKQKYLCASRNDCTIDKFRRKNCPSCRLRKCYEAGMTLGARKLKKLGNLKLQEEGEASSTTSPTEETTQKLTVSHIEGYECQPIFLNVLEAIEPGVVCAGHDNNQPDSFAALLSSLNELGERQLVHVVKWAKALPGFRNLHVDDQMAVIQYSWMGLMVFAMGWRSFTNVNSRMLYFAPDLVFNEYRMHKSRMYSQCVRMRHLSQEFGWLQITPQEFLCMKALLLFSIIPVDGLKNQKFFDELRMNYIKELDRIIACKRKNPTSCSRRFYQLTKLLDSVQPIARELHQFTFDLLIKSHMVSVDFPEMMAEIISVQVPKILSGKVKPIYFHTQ

SMILES	Potency [1]	Potency [2]	Potency [3]	Potency [4]	Potency [5]	Potency [6]	Potency [7]	Potency [8]	Potency [9]	Potency [10]	Potency [11]	Potency [12]	Potency [13]	Potency [14]	Potency [15]	Potency [16]	Potency [17]	Potency [18]	Potency [19]	Potency [20]
C=COCCCC	inactive	inactive	inactive	inactive	inactive	inactive	inactive	inactive	inactive	inactive	inactive	inactive	inactive	inactive	–	–	–	–	–	–
O=C(N[C@H](CO)[C@H](O)c1ccc([N+](=O)[O-])cc1)C(Cl)Cl	inactive	inactive	inactive	inactive	–	inactive	inactive	inactive	inactive	inactive	inactive	inactive	–	inactive	inactive	inactive	–	–	–	–
CC(C=O)c1ccccc1 (stereo not given)	inactive	inactive	inactive	inactive	inactive	inactive	inactive	inactive	inactive	inactive	inactive	inactive	inactive	inactive	inactive	–	inactive	inactive	inactive	–
O=c1cc[nH]cc1	inactive	inactive	inactive	inactive	inactive	inactive	inactive	inactive	inactive	inactive	inactive	inactive	inactive	inactive	inactive	–	inactive	inactive	inactive	–
CCCCCCCCCCCC(=O)Cl	inactive	inactive	inactive	inactive	inactive	inactive	–	inactive	inactive	inactive	inactive	inactive	–	inactive	inactive	–	inactive	inactive	inactive	–
COc1cccc(-c2ccc(/C=C\CN3CCCCCC3)cc2Cl)c1	48.7 µM (active)	43.4 µM (active)	48.7 µM (active)	38.7 µM (active)	–	38.7 µM (active)	–	43.4 µM (active)	–	inactive	–	inactive	–	–	43.4 µM (active)	–	–	43.4 µM (active)	48.7 µM (active)	–
c1ccc(C[P+](c2ccccc2)(c2ccccc2)c2ccccc2)cc1	inactive	inactive	inactive	19.5 µM (active)	inactive	21.9 µM (active)	inactive	inactive	inactive	inactive	inactive	–	–	1.22 µM (active)	–	10.9 µM (active)	inactive	1.74 µM (active)	–	–
CN[C@H]1CC[C@@H](c2ccc(Cl)c(Cl)c2)c2ccc(S(N)(=O)=O)cc21	21.9 µM (active)	43.6 µM (active)	19.5 µM (active)	13.8 µM (active)	inactive	13.8 µM (active)	54.9 µM (active)	43.6 µM (active)	24.5 µM (active)	–	–	inactive	30.6 µM (active)	61.1 µM (active)	24.5 µM (active)	–	–	21.9 µM (active)	38.9 µM (active)	–
O=C1CCC/C=C\CCCCCCCCCC1	inactive	inactive	inactive	–	inactive	–	inactive	inactive	inactive	inactive	inactive	–	–	–	–	inactive	inactive	inactive	inactive	–
O=C(Nc1ccc([N+](=O)[O-])cc1)Nc1ccc([N+](=O)[O-])cc1 (tested in a mixture with another compound)	inactive	inactive	inactive	21.3 µM (active)	–	21.3 µM (active)	inactive	inactive	inactive	inactive	inactive	inactive	–	–	inactive	–	inactive	–	inactive	–
C=C1CC[C@H]2O[C@]2(C)CC[C@@H]2[C@@H]1CC2(C)C	inactive	inactive	inactive	inactive	inactive	inactive	inactive	inactive	inactive	inactive	inactive	inactive	inactive	inactive	inactive	inactive	inactive	–	49 µM (active)	–
NCc1cccc(C2CCN(C(=O)c3ccc(C#Cc4ccccc4F)o3)CC2)c1	49 µM (active)	38.9 µM (active)	–	43.6 µM (active)	inactive	43.6 µM (active)	–	49 µM (active)	49 µM (active)	–	49 µM (active)	–	–	68.6 µM (active)	49 µM (active)	–	inactive	54.9 µM (active)	43.6 µM (active)	–
CC/C=C\C/C=C\C/C=C\CCCCCCCC(=O)OC	inactive	inactive	inactive	inactive	inactive	inactive	inactive	inactive	inactive	–	inactive	–	–	inactive	inactive	inactive	inactive	inactive	inactive	–
N#CCCOCCC#N	inactive	inactive	inactive	inactive	–	inactive	inactive	inactive	inactive	inactive	inactive	inactive	inactive	–	inactive	inactive	inactive	inactive	inactive	–
CCCOC(=O)c1ccc(O)cc1	inactive	inactive	inactive	–	inactive	inactive	inactive	inactive	inactive	inactive	inactive	inactive	–	inactive	inactive	–	inactive	21.9 µM (active)	–	–
CCNc1nc(NC(C)(C)C)nc(OC)n1	inactive	inactive	inactive	inactive	inactive	inactive	inactive	inactive	inactive	inactive	inactive	inactive	–	inactive	inactive	inactive	inactive	–	inactive	–
O=C1CCCCCCCCCCCCCC1	43.6 µM (active)	inactive	inactive	–	inactive	–	–	inactive	43.6 µM (active)	inactive	inactive	inactive	–	–	43.6 µM (active)	inactive	inactive	inactive	inactive	–
O=C1OC(O)C(C(Cl)Cl)=C1Cl (stereo not given)	inactive	inactive	–	35.7 µM (active)	inactive	45 µM (active)	inactive	–	inactive	inactive	inactive	inactive	–	inactive	inactive	inactive	inactive	–	inactive	–
C=Cc1ccncc1	inactive	inactive	inactive	inactive	–	inactive	inactive	inactive	inactive	inactive	inactive	inactive	inactive	–	inactive	–	inactive	inactive	inactive	–
C1CCSC1	inactive	inactive	inactive	inactive	inactive	inactive	inactive	inactive	inactive	inactive	inactive	inactive	–	inactive	inactive	inactive	inactive	–	–	–
C/C=C/C(=O)OCC(C)C	inactive	inactive	inactive	inactive	inactive	inactive	inactive	inactive	inactive	inactive	inactive	–	inactive	inactive	inactive	inactive	inactive	inactive	inactive	–
c1ccc2cc3c4ccccc4c4ccccc4c3cc2c1	inactive	inactive	inactive	13.9 µM (active)	inactive	13.9 µM (active)	inactive	inactive	inactive	inactive	inactive	inactive	–	–	–	inactive	inactive	inactive	inactive	–
CN1CCN(c2ccccc2/C=C2\SCCN(c3ccc(Cl)c(Cl)c3)C2=O)CC1	49 µM (active)	49 µM (active)	21.9 µM (active)	19.5 µM (active)	–	21.9 µM (active)	–	43.6 µM (active)	49 µM (active)	inactive	–	–	–	inactive	49 µM (active)	48.6 µM (active)	inactive	12.3 µM (active)	12.3 µM (active)	–
N#Cc1ccc(C/C(=N/NC(=O)Nc2ccc(OC(F)(F)F)cc2)c2cccc(C(F)(F)F)c2)cc1	inactive	inactive	–	inactive	inactive	inactive	inactive	–	inactive	inactive	inactive	–	inactive	inactive	inactive	–	inactive	inactive	inactive	inactive
CC(=O)[C@]1(O)Cc2c(O)c3c(c(O)c2[C@@H](O[C@H]2C[C@H](N)[C@H](O)[C@H](C)O2)C1)C(=O)c1ccccc1C3=O	inactive	21.3 µM (active)	–	–	–	23.9 µM (active)	–	12 µM (active)	inactive	inactive	23.9 µM (active)	10.6 µM (active)	0.531 µM (active)	inactive	inactive	–	inactive	0.12 µM (active)	–	23.9 µM (active)
CC(O)(c1ccc(Cl)cc1)c1ccc(Cl)cc1	49 µM (active)	49 µM (active)	–	49 µM (active)	inactive	49 µM (active)	–	–	–	inactive	54.9 µM (active)	inactive	–	–	49 µM (active)	inactive	inactive	24.5 µM (active)	34.7 µM (active)	49 µM (active)
CCCCC/C=C\C=C\C(=O)OCC	inactive	inactive	–	36.1 µM (active)	inactive	25.6 µM (active)	inactive	–	inactive	inactive	inactive	–	–	inactive	–	–	inactive	–	–	22.8 µM (active)
COc1cc(/C=C/C(=O)CC(=O)/C=C/c2ccc(O)c(OC)c2)ccc1O	43.9 µM (active)	49.3 µM (active)	–	19.6 µM (active)	–	49.3 µM (active)	49.3 µM (active)	–	49.3 µM (active)	–	49.3 µM (active)	inactive	15.4 µM (active)	–	39.2 µM (active)	–	–	31.1 µM (active)	6.96 µM (active)	49.3 µM (active)
CC(C)(C)C1=CC(=O)C(C(C)(C)C)=CC1=O	inactive	inactive	inactive	inactive	–	inactive	inactive	inactive	inactive	–	inactive	inactive	–	–	inactive	inactive	inactive	–	–	–
